Hits are enriched below; roughly 2.9% of the tested compounds scored in any of these assays.
Rev-erbA mod – modulators of human Rev-erb alpha DNA binding; P20393; Rev-erbα–FITC-DNA binding, fluorescence polarization, 90 min; activity, % at 10 µM; 0.79% of 370,000 active; AID 1259318;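 active means activity above about 14%, limit read from the data; passing the limit was not always enough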;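 further: 0% = DMSO wells with 35 nM protein and 100% = DMSO wells with 750 nM protein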
RAM network inh – yeast RAM network inhibition. S. cerevisiae dse1pr::URA3 reporter, 5-FOA growth OD615, 2 d; analog-sensitive cbk1-as2 kinase mutant strain. inhibition, % at 50 µM. 1.8% of 190,000 active;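 active means inhibition above a set limit, 3 SD over mean compound inhibition, cut at about 8.4% in these data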;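 further: 0% = DMSO-only wells with no growth and 100% = 10 µM 1-NA-PP1 full growth; inhibition rescues growth on 5-FOA so higher OD means more RAM inhibition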
EP2 antag – EP2 receptor (human) inhibition; C6 glioma cells expressing human EP2, cAMP TR-FRET; cells stimulated with saturating PGE2; 0.52% of 260,000 active; P43116; inhibition, % at 25 µM;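 active means percent inhibition above 40 after rounding to a whole number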;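 further: rat C6 glioma host cells with rolipram phosphodiesterase inhibitor present; the protocol text gives 20 µM as final concentration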
Target sequence (P43116 whole entry, looked up): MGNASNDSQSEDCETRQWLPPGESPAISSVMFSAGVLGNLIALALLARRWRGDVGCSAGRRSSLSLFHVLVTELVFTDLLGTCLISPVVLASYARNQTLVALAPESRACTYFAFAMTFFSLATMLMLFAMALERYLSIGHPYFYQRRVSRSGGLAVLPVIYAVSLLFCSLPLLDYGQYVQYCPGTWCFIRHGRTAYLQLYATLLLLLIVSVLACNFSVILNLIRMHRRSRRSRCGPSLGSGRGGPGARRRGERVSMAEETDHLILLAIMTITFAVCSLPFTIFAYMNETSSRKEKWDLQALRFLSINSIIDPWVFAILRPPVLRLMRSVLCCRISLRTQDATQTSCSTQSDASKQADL
EP2 modulator – modulates human prostaglandin E2 receptor EP2 signaling; P43116; EP2-expressing cells, cAMP HTRF FRET, PGE2 co-stimulation; induction, % at 25 µM; 0.83% of 260,000 active; AID 940;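 active means compounds whose cAMP rise, as percent of the full-agonist control response, exceeds 60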;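 further: rat C6 glioma line stably carrying human EP2 under a CMV promoter; the protocol text gives 20 µM as final concentration; 100% = response of wells given 1 µM PGE2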
SKN-1 block – blocks SKN-1 activity in C. elegans. 0.49% of 360,000 active. AID 624304. C. elegans VP596 Pgst-4::GFP/RFP ratio, acrylamide-induced, 24 h. inhibition, % at 21.8 µM;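 active means interference check ratio from 0.5 to 1.5 plus GFP to RFP signal ratio inhibition reaching or exceeding a fixed threshold, cut at about 30% in these data, passing the limit was not always enough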
PG9 Ab binder – binds the HIV-1 gp120 antibody PG9; TR-FRET gp120-PG9 antibody binding; inhibition, % at 6.7 µM; 0.43% of 360,000 active; AID 624416; in the data active means inhibition above about 8.5%
RAM 5-FOA – restores 5-FOA growth of efflux-deficient yeast; 1,200 tested, under 10 active; shares compounds with RAM network inh; AID 1305; max inhibition, %; S. cerevisiae efflux-deficient reporter strain, 5-FOA growth OD615, 2 days; call rule not given here;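 further: plate controls were vehicle for no effect and reference inhibitor for full effect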
An asterisk follows results filed as active; / = not tested or not shown.

SMILES | Rev-erbA mod | RAM network inh | EP2 antag | EP2 modulator | SKN-1 block | PG9 Ab binder | RAM 5-FOA
COc1ccc(C(=O)CC(=O)c2ccc(F)cc2)cc1 | -1.9 | / | / | / | -7.2 | 1.4 | /
CCOCCCNC(=O)CN1C(=O)/C(=C\c2ccc(C)cc2)Sc2ccccc21 | -2.0 | 8.0 | 2.2 | 7.0 | 10.4 | 0.7 | /
Cc1ccc(S(=O)(=O)N(CC(=O)Nc2ccccc2C(=O)O)c2cccc(Cl)c2C)cc1 | -7.5 | 14.2* | 11.2 | 34.9 | -11.5 | -0.3 | 3.5
COc1cc(/C=C/c2cc(C(=O)O)c3ccccc3n2)cc(OC)c1O | -1.1 | 12.0* | 7.8 | 40.2 | 7.7 | -12.0 | 4.8
Cc1cc2c(cc3c(=O)n(CC(=O)NCc4ccccn4)nc(C)n32)s1 | / | / | / | 2.3 | / | / | /
O=C(CC1SC(=Nc2ccc(OC(F)F)cc2)N(CCC2=CCCCC2)C1=O)Nc1ccccc1F (stereo not drawn) | 3.5 | 11.5* | 12.6 | -9.6 | -3.6 | -1.9 | 1.8
CN(C)c1nc(-c2ccccc2)cc(C(F)(F)F)c1C#N | 5.8 | 7.9 | -0.7 | 27.8 | -10.2 | 0.7 | /
O=S(=O)(Nc1ccc(N=Nc2ccc(O)c3ccccc23)cc1)c1ccccc1 | 6.7 | 13.5* | 14.3 | -84.7 | 9.5 | -0.2 | 2.7
COc1ccc(-n2nc(C(=O)Nc3ccc(OC)c(OC)c3)c3c4ccccc4n(C)c3c2=O)cc1 | -26.9 | 12.6* | 10.0 | 14.1 | 9.8 | -0.2 | 4.6
O=C(COC(=O)c1ccc2c(=O)n3c(nc2c1)CCC3)Nc1ccc(OC(F)F)cc1 | -7.7 | 12.7* | 5.8 | -14.9 | 1.7 | 3.5 | 2.0
CCOC(=O)/C(=C/c1ccc(N2CCC(c3ccccc3)=N2)cc1)C(C)=O | / | 19.9* | 7.7 | 45.6 | 18.6 | / | 2.2
N#Cc1c(NC(=O)CSc2nnc(-c3ccc(Cl)cc3)o2)sc2c1CCCC2 | / | / | 17.2 | -9.4 | / | / | /
O=C(Cc1ccc(F)cc1)N1CCC(O)(c2ccccn2)CC1 | / | / | / | -29.6 | / | / | /
O=C(CC(Nc1ccccc1Cl)C(=O)OCC(=O)c1cccs1)c1ccccc1 (stereo not drawn) | -0.1 | 18.9* | 7.7 | 9.6 | 15.6 | -4.8 | 2.0
O=C(/C=C/c1ccc2c(c1)OCO2)NCCSCc1c(Cl)cccc1Cl | 2.5 | 15.1* | 8.1 | -10.8 | 12.3 | -2.1 | 2.5
CCn1nnc(NC(=O)c2ccc(OC(C)C)cc2)n1 | / | / | 16.7 | -9.7 | / | / | /
CCS(=O)(=O)c1ccc(-c2csc(-c3ccc(Cl)cc3)n2)c(Cl)c1Cl | 5.5 | 11.5* | 9.7 | 6.6 | 20.9 | -1.1 | 3.2
COc1ccc(OC)c(NC(=O)C(Sc2ccccc2)c2ccccc2)c1 (stereo not drawn) | -0.2 | 13.7* | 8.3 | 17.8 | -17.4 | -1.6 | 3.8
CCOC(=O)Cc1csc(NC(=O)COc2ccc(Cl)cc2Cl)n1 | / | / | 3.6 | -55.8 | / | / | /
CCc1ccc(C(=O)COC(=O)C(Cc2ccccc2)NC(=O)c2ccc(Cl)cc2)cc1 (stereo not drawn) | 1.6 | 16.6* | 13.9 | 46.2 | 11.8 | 1.8 | 3.4
Cc1ccc2cc(CN(Cc3ccco3)C(=S)NC3CCCCC3)c(=O)[nH]c2c1C | / | / | 20.5 | 39.0 | / | / | /
COc1ccc(NC(=O)c2ccc(C)cc2)cc1 | 1.9 | / | / | / | 3.7 | -0.8 | /
COc1ccc(CNC(=O)c2ccc(C(C)(C)C)cc2)cc1 | -2.6 | 2.0 | 22.3 | -63.0 | -11.7 | 1.8 | /
NC1=NC(=O)C2(COC(c3ccccc3)OC2)S1 (stereo not drawn) | / | / | 8.4 | -14.1 | / | / | /
C=CCn1c(SCC(=O)Nc2ccc(F)cc2)nc2sc(C)cc2c1=O | / | / | 16.3 | -134.0 | / | / | /
SMILES | Rev-erbA mod | RAM network inh | EP2 antag | EP2 modulator | SKN-1 block | PG9 Ab binder | RAM 5-FOA
CCCCCOP(=O)(OCCCCC)C1(NS(=O)(=O)c2ccccc2)C=CC(=O)c2ccccc21 (stereo not drawn) | -0.9 | 12.3* | 3.2 | -15.0 | 14.9 | -1.1 | 1.4
COc1ccccc1NC(=O)c1ccc(Br)o1 | 2.8 | 0.1 | 12.6 | -11.3 | 0.2 | 0.8 | /
Cc1ccc(/C=C2/Sc3ccccc3N(CC(=O)NCCCOC(C)C)C2=O)cc1 | -4.0 | 12.8* | 3.3 | 53.7 | -9.5 | -3.5 | 3.8
Cc1ccc(C)c(NC(=O)c2sc(Cl)nc2-c2ccccc2)c1 | 1.5 | 15.3* | -0.4 | 40.7 | 48.4* | 0.0 | 1.5
CCCCCCCCNC(=O)c1cccnc1SCC(=O)Nc1ccccc1OC | -0.8 | 11.7* | 8.8 | 10.0 | 0.9 | -1.4 | 1.4
O=C(CN1CCC(n2nnc3cc(C(F)(F)F)ccc32)CC1)Nc1cc(Cl)ccc1Cl | / | / | 7.2 | 0.1 | / | / | /
COc1ccc(NC(=O)c2cc3ccccc3cc2OC)cc1OC | -7.7 | / | / | / | -3.7 | -1.5 | /
COCCCNC(=S)N1CCCN(c2nc3c(C)c(C)ccc3cc2C#N)CC1 | 4.8 | 16.2* | 0.9 | 3.5 | 28.8 | -0.3 | 2.2
COc1ccc(NC(=O)c2ccc(OC(F)F)cc2)cc1Cl | 0.3 | 6.2 | -0.1 | -68.7 | 3.9 | -0.3 | /
COc1ccc2[nH]c(=O)c(CN(CCCO)C(=S)Nc3cccc(C)c3)cc2c1 | / | / | 15.4 | -40.5 | / | / | /
COCCn1nnnc1C(c1ccc(C)cc1)N1CCC(C)CC1 (stereo not drawn) | / | / | 10.4 | -48.3 | / | / | /
COc1cc(NS(=O)(=O)c2ccc(N/C=C\C(=O)c3cccc4ccccc34)cc2)nc(OC)n1 | / | / | 14.2 | -74.5 | / | / | /
CCCCN(CCCC)C1=Nc2ccccc2N/C1=C(/C#N)C(=O)OCC | 1.8 | 16.1* | 6.2 | 24.7 | 1.2 | -1.0 | 5.6
O=C(CC12CC3CC(CC(C3)C1)C2)NC(=S)NCc1ccco1 | 6.6 | 14.8* | 6.8 | 31.3 | -2.7 | -1.2 | 2.9
Cc1cc(Cl)ccc1OCC(=O)N/N=C1\CCCc2ccccc21 | 5.9 | 15.0* | 3.1 | -9.2 | 2.3 | -2.5 | 3.0
CNS(=O)(=O)c1cccc(C(=O)OCc2csc(-c3ccccc3)n2)c1 | 7.3 | 15.7* | 12.7 | -52.8 | 6.0 | 1.5 | 1.4
Cn1nc(C(F)(F)F)c(/C=N/OC(=O)c2ccccc2Cl)c1SCc1ccccc1Cl | 3.4 | 12.3* | 1.4 | 33.6 | 2.4 | -0.3 | 2.7
CCC(c1nnnn1CCc1ccccc1)N(Cc1ccco1)Cc1cc2c(C)cc(C)cc2[nH]c1=O (stereo not drawn) | / | / | 2.5 | 48.6 | / | / | /
CN(C)S(=O)(=O)c1cc(NC(=O)COC(=O)Cc2ccc(Br)cc2)ccc1Cl | -1.4 | 11.8* | 9.9 | -27.4 | -5.0 | -0.4 | 1.3
COc1ccc(-c2ccc(SCC(=O)NCc3ccc4c(c3)OCO4)nn2)cc1OC | -1.7 | 12.0* | 2.1 | -36.2 | 4.4 | -1.4 | 5.5

From PubChem BioAssay
